PubChem BioAssay AID624126 (The Scripps Research Institute Molecular Screening Center, 2012)
The whole screen tested about 360,000 compounds, of which about 1,400 (0.39%) were called active.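 Rule for the calls: active = activation above its plate's cutoff, the mean activation of sample wells plus 3 SD; inactive = the rest.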 Shown is part of a subset that was picked to be rich in actives.

Target: Muscarinic acetylcholine receptor M4 (Homo sapiens) (UniProt P08173)
Assay: human M4 muscarinic receptor positive allosteric modulators, primary screen, CHO-K1 cells, Fluo-8 calcium fluorescence (AID 624126)
Settings: CHO-K1 hM4/Gqi5, Fluo-8 calcium fluorescence, ACh EC20; at 3 µM; hits give high values; 0% = ACh EC20, 100% = maximal ACh

Chain of Muscarinic acetylcholine receptor M4 (Homo sapiens) (P08173 whole entry, looked up): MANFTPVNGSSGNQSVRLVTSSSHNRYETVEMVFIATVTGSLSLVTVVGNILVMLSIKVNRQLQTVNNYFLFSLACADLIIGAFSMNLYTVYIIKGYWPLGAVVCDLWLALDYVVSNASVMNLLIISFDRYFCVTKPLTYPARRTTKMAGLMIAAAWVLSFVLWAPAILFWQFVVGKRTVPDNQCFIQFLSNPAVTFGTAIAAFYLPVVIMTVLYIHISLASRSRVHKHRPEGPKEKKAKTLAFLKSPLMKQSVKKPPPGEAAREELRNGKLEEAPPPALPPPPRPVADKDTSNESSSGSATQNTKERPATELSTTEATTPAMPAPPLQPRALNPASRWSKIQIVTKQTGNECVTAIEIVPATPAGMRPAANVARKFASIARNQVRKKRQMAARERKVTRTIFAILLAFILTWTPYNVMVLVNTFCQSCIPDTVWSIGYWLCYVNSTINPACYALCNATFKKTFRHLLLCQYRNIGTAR

SMILES | activation
COC(=O)c1c(NC(=O)COc2ccc(Cl)cc2Cl)sc2c1CC(C)(C)NC2(C)C | 14.6% (inactive)
COC(=O)c1ccccc1NC(=O)Cn1nc(C(F)(F)F)c2c1CCC2 | -1.81% (inactive)
Cc1cc(NC(=O)C(C)SCC(=O)Nc2cccc(S(=O)(=O)N3CCCCCC3)c2)no1 (stereo not given) | -6.44% (inactive)
O=C(c1[nH]ncc1-c1ccc(Cl)cc1)C1CO1 (stereo not given) | -6.34% (inactive)
CN(CCc1ccccc1)C(=O)c1cccc(NC(=O)Cc2cccc(NC(=O)C3CCCN(C(=O)C4CCC4)C3)c2)c1 (stereo not given) | -5.03% (inactive)
Cc1cc(=O)oc2c(C)c(OCC(=O)NCCN3CCOCC3)ccc12 | -1.9% (inactive)
CCc1ccccc1OCC(=O)Nc1ccc2c(c1)OCCO2 | -2.66% (inactive)
COc1ccc(-c2ccc3c(c2)C2CC3CCN2CCC#N)cc1 (stereo not given) | -4.51% (inactive)
O=C(Cn1nc(CNc2ccc(Cl)cc2)[n+]2c1CCCCC2)c1ccc(Cl)cc1 | -0.75% (inactive)
COc1ccc(C(=O)Nc2ccc(S(=O)(=O)Nc3onc(C)c3C)cc2)cc1OC | 31.2% (active)
CSc1ncccc1C(=O)Nc1cccc(S(=O)(=O)N2CCOCC2)c1 | 7.64% (inactive)
CC(NS(=O)(=O)c1ccc(OCC(=O)N2CCCC2)cc1)c1ccccc1 (stereo not given) | 1.05% (inactive)
O=C(COC(=O)c1ncc(Cl)c(Cl)c1Cl)NCc1ccccc1 | 16.7% (inactive)
CCc1ccccc1OCC(=O)Nc1nnc(C2CC2)s1 | 2.68% (inactive)
O=C(O)CCn1cc(/C=C/C(=O)c2ccc(Cl)cc2)c(-c2cccc(Br)c2)n1 | -5.08% (inactive)
S=C(NCc1ccc(Cl)cc1)NC12CC3CC(CC(C3)C1)C2 | -13.6% (inactive)
O=C(c1cnccn1)N1CCN(S(=O)(=O)c2cccc(Cl)c2)CC1 | 1.28% (inactive)
CC(=O)NC(NC(=S)Nc1c(C)n(C)n(-c2ccccc2)c1=O)C(Cl)(Cl)Cl (stereo not given) | -1.16% (inactive)
O=C(CN1CCSCC1)N/N=C/c1ccc(F)cc1F | 4.64% (inactive)
CCCCOc1ccc(CON(C(C)=O)C(C)=O)cc1Cl | -9.39% (inactive)
C=CCOc1ccc(/C=C/C(=O)OC(C)C(=O)Nc2ccc(NC(C)=O)cc2)cc1 (stereo not given) | 0.99% (inactive)
CC(C(=O)NCCc1ccc(S(N)(=O)=O)cc1)N1C(=O)CC(C)(C)Sc2ccccc21 (stereo not given) | -2.13% (inactive)
CN(C)C(=O)N1CCNCC1 | 4.12% (inactive)
COc1ccc(NC(=O)CCCC2CCCCC2)c(OC)c1 | 21.1% (active)
CCOc1ncccc1C(=O)Nc1ccc2c(c1)OCCO2 | -0.95% (inactive)

SMILES | activation
Cc1ccc(SCC2=NNC(=O)C2)cc1 | -0.52% (inactive)
CCOC(=O)C1CCN(C(=O)/C=C/c2cc(OC)c(OC)c(OC)c2)CC1 | 0.77% (inactive)
O=C(C(NS(=O)(=O)c1cccc2nsnc12)c1ccccc1)N1CCN(c2ccccn2)CC1 (stereo not given) | -11.9% (inactive)
CC(C)c1cccc(C(C)C)c1Nc1cn[nH]c1 | 28.5% (active)
CCOc1ccc(NS(=O)(=O)c2ccc(C(=O)NCC3CCCO3)cc2)cc1 (stereo not given) | -2.16% (inactive)
O=C(Cc1ccc(S(=O)(=O)N2CCOCC2)s1)Nc1ccc(Br)c(C(F)(F)F)c1 | -10.2% (inactive)
Cc1ccccc1NC(=O)NC1(C(=O)N2CCCC2)CCCCC1 | 9.77% (inactive)
COC(=O)c1ccc(COC(=O)c2cnc(Cl)c(Cl)c2)cc1 | 1.26% (inactive)
CCc1cc(C(=O)Nc2nnc(C3CC3)s2)sc1C | 6.5% (inactive)
COc1ccccc1CN1CCCC(N2CCN(c3ccc(F)cc3)CC2)C1 (stereo not given) | -7.29% (inactive)
O=C1OCC2=C1C(c1ccccc1)CC(=O)N2c1cccc(F)c1 (stereo not given) | 11.7% (inactive)
Cc1nc2sc(C(c3ccco3)N3CCOCC3)c(O)n2n1 (stereo not given) | 31.4% (active)
Cc1ccc(C)c(NC(=O)NNC(=O)c2ccc3ccccc3c2O)c1 | 12.9% (inactive)
Cc1[nH]c2c(C(=O)N3CCCC(CCC(=O)NCc4ccccc4F)C3)cccc2c1C (stereo not given) | -3.21% (inactive)
O=C1CN(C(=O)COC(=O)C2CC(=O)N(Cc3ccco3)C2)c2ccccc2N1 (stereo not given) | 13.2% (inactive)
CCOc1cc(C)c(Cl)cc1S(=O)(=O)n1nnc2ccccc21 | 6.7% (inactive)
CCOC(=O)c1cnc2ccc(F)cc2c1Nc1ccc2c(c1)OCCO2 | 27.1% (active)
COc1ccc(/C=C/C(=O)N2CCCC2)cc1OC | 31.3% (active)
CCCCNC(=O)c1cn(CC)c2cc(N3CCN(C(=O)c4ccco4)CC3)c(F)cc2c1=O | 18% (active)
CC(=O)Oc1ccc(NC(=O)CCC2CCCCC2)c(C(=O)O)c1 | 4.74% (inactive)
CCCOc1ccc(C2=CSC3=NCCN23)cc1Cl | 15.8% (active)
COc1cccc(CNCCc2c[nH]c3ccccc23)c1OCc1ccccc1F | -8.42% (inactive)
CC1CN(CCCOc2ccccc2-c2ccccc2)CC(C)O1 (stereo not given) | -4.17% (inactive)
COCCCNC(=O)Cn1cc(/C=C(\C#N)C(=O)N2CCN(c3ccccc3)CC2)c2ccccc21 | 6.26% (inactive)
Cc1ccc(-n2ncc3c(Nc4cccc(C(=O)O)c4)ncnc32)cc1 | 29.6% (active)

SMILES | activation
CC(C)(C)N1CC(c2nc3ccccc3n2Cc2ccc(F)cc2)CC1=O (stereo not given) | -1.38% (inactive)
CCN(CC)c1ccc(C(=O)OCC(=O)c2ccco2)cc1 | -1.72% (inactive)
O=C(c1ccccc1)N1CCN(c2ccc([N+](=O)[O-])c(NCc3ccco3)c2)CC1 | 21.4% (active)
Cc1cccc(C(C)C)c1NC(=O)COC(=O)C1CC(=O)N(Cc2ccccc2)C1 (stereo not given) | 1.78% (inactive)
Cc1cnc(C(=O)N2CCCC(N3CCN(c4ccccc4F)CC3)C2)cn1 (stereo not given) | 6.32% (inactive)
Cc1cc(=O)[nH]c(N/N=C/c2ccc3c(c2)OCCO3)n1 | 31.5% (active)
COc1ccc(CSc2nnnn2-c2ccc(O)cc2)cc1F | -3.48% (inactive)
O=C(CN1CCCC1)Nc1sc2c(c1C(=O)Nc1ccccc1)CCCC2 | 0.04% (inactive)
COc1ccc(/C(N)=N/OC(=O)CCCc2ccccc2)cc1 | 1.71% (inactive)
CC(=O)c1c(OCC(=O)N(C)C2CCCCC2)ccc2c(C)cc(=O)oc12 | 21.7% (active)
CCN1CCN(CC(=O)Nc2sc3c(c2C#N)CCC3)CC1 | 17.1% (active)
NS(=O)(=O)c1cccnc1Nc1cccc(Cl)c1 | 24.9% (active)
COc1cccc(CN(C)CC(=O)Nc2sc3c(c2C#N)CCC3)c1 | -0.97% (inactive)
CC(=O)c1ccc(S(=O)(=O)NCCC(=O)N2CCN(c3ccccn3)CC2)cc1 | 2.49% (inactive)
Cc1c(C(=O)c2cccc([N+](=O)[O-])c2)c2ccccn2c1CCC#N | -5.93% (inactive)
O=C(NCCOc1ccccc1)N1[C@H]2CC[C@@H]1C=C(c1ccc(F)cc1OCc1ccccc1)C2 | -2.49% (inactive)
Cc1noc(C)c1NC(=O)N(C)C[C@@H]1Oc2cc(Br)ccc2S(=O)(=O)N([C@@H](C)CO)C[C@H]1C | 3.07% (inactive)
O=[N+]([O-])c1ccc2[nH]c3c(c2c1)CCCC3O (stereo not given) | 6.6% (inactive)
O=C(NCc1ccc2c(c1)OCO2)c1c(-c2ccsc2)sc2ccccc12 | -3.52% (inactive)
CCNC(=O)CCc1nc(-c2ccc(C(C)(C)C)cc2)no1 | 1.74% (inactive)
COc1ccc(CCNC(=O)CCn2c(=O)oc3ccccc32)cc1OC | 5.54% (inactive)
N#CCSc1ccccc1NC(=O)CN1C(=O)NC(CCc2ccccc2)C1=O (stereo not given) | 1.07% (inactive)
Nc1nnc(C2CCCC2)s1 | -4.96% (inactive)
Cc1cc(C)c(S(=O)(=O)NCCCN2CCOCC2)cc1Br | -4.24% (inactive)
O=C1c2cccc3cccc(c23)C(=O)N1c1cccc(O)c1 | -10.1% (inactive)
